# From PubChem BioAssay (NCATS)
# Inconclusive results are not listed. A call without a number means that no potency is given here. A number with no mark means an inactive call. Active and inactive are the calls of the source. Calls come from the whole dose curve; as a rule, active = well fitted inhibition curve with a large enough effect; inconclusive = small, poorly fitted or top-dose-only effect; inactive = no such curve, though single readings can be large or run the other way.
# Test system: Zika virus NS2B-NS3 protease (unlinked complex)
# Assay: Primary screen GU Rhodamine qHTS for Zika virus inhibitors: Unlinked NS2B-NS3 protease assay (AID 1347159); note: nearly all actives have a fitted effect of over 60% in size
# Conditions: Recombinant ZIKV NS2B-NS3 protease, Rhodamine110 substrate fluorescence; series mostly up to 107 µM
# Outline: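 A qHTS format was used, with compound concentrations ranging up to 114 microM. Each compound was preincubated with 25 nM NS2B-NS3 protease, and the substrate was then added at 1.5 microM. Curves were fitted with a 4-parameter Hill model.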
# Potency is the fitted concentration of half-maximal effect.
Structure (SMILES),Potency,"activity change, negative = inhibition"
CC(=O)c1c(O)cc2cccc3c2c1CC(C)(O)O3 (configuration not stated),35.5 µM (active),
CCCCN(CCCC)C(=O)CN1C[C@H](c2ccc3c(c2)OCO3)[C@@H](C(=O)O)[C@@H]1c1ccc(OC)cc1,28.2 µM (active),
COc1cc(N2CCC(O)CC2)ccc1Nc1cc(Nc2ccccc2S(=O)(=O)C(C)C)c2cc[nH]c2n1,inactive,
C=CC(C)(O)CC/C=C(\C)C(=O)OC1CC2(C(=O)O)CCC3(C)C(=CCC4C5(C)CCC(OC6OC(COC7OCC(O)C(O)C7O)C(O)C(OC7OCC(O)C(O)C7O)C6OC6OC(CO)C(O)C(O)C6OC6OCC(O)C(O)C6O)C(C)(C)C5CCC43C)C2CC1(C)C (configuration not stated),,-12.7% [at 19.1 µM]
C=CC1(C)C=C2C(O)CC3C(C)(C(=O)O)CCCC3(C)C2CC1 (configuration not stated),11.2 µM (active),
Cc1nnc(C(C)C)n1C1CC2CCC(C1)N2CCC(NC(=O)C1CCC(F)(F)CC1)c1ccccc1 (configuration not stated),inactive,
O=C(O)c1cc(O[C@@H]2O[C@H](CO[C@@H]3OC[C@@H](O)[C@H](O)[C@H]3O)[C@@H](O)[C@H](O)[C@H]2O)c2ccccc2c1O,inactive,
COc1cccc(-c2ccc([C@@H](Oc3cc(-c4ccc(C[C@H](N)C(=O)O)cc4)nc(N)n3)C(F)(F)F)cc2)c1,22.4 µM (active),
C[C@H]1[C@H](C)CC[C@]2(C(=O)O)CC[C@]3(C)C(=CC[C@@H]4[C@@]5(C)C[C@@H](O)[C@H](O)[C@@](C)(CO)[C@@H]5CC[C@]43C)[C@H]12,inactive,
C=C[C@H]1[C@H](O[C@@H]2O[C@H](CO)[C@@H](O)[C@H](O)[C@H]2O)OC=C2C(=O)OCC[C@]21O,35.5 µM (active),
C[C@@H]1C[C@H](O[C@@H]2O[C@H](CO[C@@H]3OC[C@](O)(CO)[C@H]3O)[C@@H](O)[C@H](O)[C@H]2O)CC(C)(C)[C@H]1/C=C/[C@@H](C)O,inactive,
C=C1[C@H]2[C@H](O[C@@H]3O[C@H](COC(=O)/C=C/c4cc(OC)c(O)c(OC)c4)[C@@H](O)[C@H](O)[C@H]3O)OC=C(C(=O)O)[C@H]2C[C@@H]1O,inactive,
C/C=C/C=C/C=C/C(=O)O[C@@H]1[C@@H](OC)C2=C(C(=O)N(C(C)C(=O)O)C2)[C@@]2(C)CCCC(C)(C)[C@H]12 (some centres not stated),7.94 µM (active),
CC(C)(O)c1ccc2c(c1)C(=O)CC1[C@](C)(CO)CCC[C@]21C (some centres not stated),31.6 µM (active),
O=C(c1ccc(NS(=O)(=O)c2cccc3cccnc23)cc1)N1CCN(CC2CC2)CC1,inactive,
COc1cc(-c2cccc(O)c2)cc2c1OCO2,35.5 µM (active),
CNc1nc(Nc2cnn([C@H]3CCN(C4COC4)C[C@@H]3F)c2Cl)ncc1C(F)(F)F,inactive,
OC[C@H]1O[C@@H](Oc2cc(O)cc(-c3cc4ccc(O)cc4o3)c2)[C@H](O)[C@@H](O)[C@@H]1O,inactive,
C=C1CC[C@H]2[C@@H](/C=C(\C)C(=O)[C@@]3(OC(C)=O)C[C@H](C)[C@H](OC(C)=O)[C@@H]3[C@H]1OC(C)=O)C2(C)C,7.94 µM (active),
COc1c(C)c(C(=O)c2ccc(N)c(C(=O)O)c2)n2ccccc12,inactive,
C=CCc1ccc(O[C@@H]2O[C@H](CO[C@@H]3O[C@@H](C)[C@H](O)[C@@H](O)[C@H]3O)[C@@H](O)[C@H](O)[C@H]2O)cc1,inactive,
N[C@H]1C[C@H]1c1ccc(-c2cccc(O)c2)cc1,inactive,
CC1=CC(=O)C[C@H]2[C@@H]1CC[C@@H](C)[C@]21CO[C@H](c2ccoc2)C1=O,inactive,
C=Cc1cc(O)cc2nc(-c3ccc(O)c(F)c3)oc12,35.5 µM (active),
C=C(C)[C@@H](C)[C@H]1O[C@]23C[C@]4(CO2)C(CCC2[C@@]5(C)CC[C@H](O[C@@H]6OC[C@H](O)[C@H](O[C@@H]7O[C@H](CO)[C@@H](O)[C@H](O)[C@H]7O)[C@H]6O[C@@H]6O[C@@H](CO)[C@H](O)[C@H]6O)C(C)(C)C5CC[C@]24C)C3[C@@](C)(O)[C@@H]1OC(C)=O (some centres not stated),inactive,
CC(C)=CCc1ccc(Oc2c(O)cc(C)cc2CO)c(C(=O)O)c1O,6.31 µM (active),
CC(=O)OCC1=C[C@H](O)[C@@H]2C(C(=O)O)=CO[C@@H](O[C@@H]3O[C@H](CO)[C@@H](O)[C@H](O)[C@H]3O)[C@H]12,inactive,
